This test deals with AT4G31550 (Arabidopsis thaliana, UniProt Q9SV15 228-325). In words: DPI-ELISA; DPI-ELISA, streptavidin 384-well plate, 1-2 pmol biotinylated dsDNA per well, crude native E. coli extract, anti-His detection; buffer as in Brand et al. [46],; high values mean tight binding. Conditions: tags: C-terminal His (pET-DEST42); label: 5' biotin on forward strand; dsDNA, one strand shown. (An ELISA detects its analyte on a solid surface through an enzyme-linked reagent.)
Chain of AT4G31550 (Q9SV15 228-325): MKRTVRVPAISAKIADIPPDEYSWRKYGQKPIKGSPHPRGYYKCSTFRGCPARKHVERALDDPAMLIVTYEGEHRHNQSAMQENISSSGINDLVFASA
As to AAAAAATATGTAGCTGCCGTTACGCTAAAA, the binding signal stood at 0.54 ± 0.212 absorbance. In turn, AAAAAAATATTTGAGCTAGGTTATCAAAAA returned a binding signal of 0.57 ± 0.113 absorbance. As to AAAAAAATCACGGTTCGACCTCCAGCAAAA, the binding signal amounted to 0.7 ± 0.127 absorbance.

Consider AAAAAAGCCGTGGGTGATGGTCACAGAAAA, for which the binding signal was 0.56 ± 0.113 absorbance. Under AAAAAACCCGCCGTCGTGATTATCACAAAA stands 0.73 ± 0.0707 absorbance. Consider AAAAAATGGGGCTCTGGCCCACCGTAAAAA, for which the binding signal came to 0.525 ± 0.0778 absorbance. With AAAAAAAGGGTGCTATTCGTCGACACAAAA the figure was 0.63 ± 0.141 absorbance; with AAAAAACCGTCTTATCTCTCGTCCCTAAAA, 0.565 ± 0.12 absorbance. Under AAAAAAGATTGACTCGTCTTACTCGAAAAA stands 3.08 ± 0.742 absorbance; under AAAAAACTGTCTGTCCTATATCACTTAAAA, 0.66 ± 0.099 absorbance. Under AAAAAACTACCTCTACTCTAGCCTTAAAAA stands 0.515 ± 0.0495 absorbance; under AAAAAAATCATCCTATTGTTGCTGTCAAAA, 0.665 ± 0.12 absorbance. Take AAAAAACGCAACTCCGGATGTGGGGTAAAA: the binding signal was determined as 0.545 ± 0.0636 absorbance. Under AAAAAATAGCGACTTCGACTCTCAGTAAAA stands 0.76 ± 0.0707 absorbance; under AAAAAAGCTTCTCATGTTGTCTTAGGAAAA, 0.695 ± 0.177 absorbance; under AAAAAAAGTTTGACCTTGGCGTTCGTAAAA, 3.5 ± 0.148 absorbance. With AAAAAATGGAAGGAGAGGGATGAAATAAAA the figure was 0.57 ± 0.156 absorbance. Under AAAAAAGCCCCTTGCGCCTCTCTACCAAAA stands 0.62 ± 0.0424 absorbance; under AAAAAACTCGACATAGAATGCGGAAAAAAA, 0.655 ± 0.106 absorbance. As for AAAAAAATTCATGCTATTTAACCTTAAAAA, the binding signal turned out to be 0.745 ± 0.0919 absorbance. With AAAAAACCCGTTCTACCTTATTCCTGAAAA the figure was 0.525 ± 0.106 absorbance; with AAAAAATCGGGCCCCGTTAGCACTCTAAAA, 0.665 ± 0.12 absorbance; with AAAAAAGTCCATAAACTAAATTGGATAAAA, 0.525 ± 0.0495 absorbance. As for AAAAAAACTCTAGGTCAATATTATTCAAAA, the binding signal was found to be 3.11 ± 0.636 absorbance.

(Values after article PMC3795721, “Screening for Protein-DNA Interactions by Automatable DNA-Protein Interaction ELISA”.)
